In PubChem BioAssay (NCI):
About 83,000 compounds went through this panel and 20% of them were active in at least one assay; those are over-represented in the sample as a whole.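 Plates (96-well) were seeded with cells, treated with compound at one concentration, and incubated for 48 hours before percent growth was determined.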 A number with no mark means an inactive call. Calls of active or inactive are those of the source. The calls were made as follows: active = growth percent below 10; inactive = the rest.

Tests used:
Assay in all cases: NCI-60 one-dose screen, 48 h (100 = growth as untreated, 0 = no growth, -100 = all killed)
Conditions in all cases: 10 µM unless noted
HCT-15 colon = test system: HCT-15 colon
HT29 colon = test system: HT29 colon
SNB-75 CNS = test system: SNB-75 CNS
SNB-19 CNS = test system: SNB-19 CNS
U251 CNS = test system: U251 CNS
PC-3 prostate = test system: PC-3 prostate
SK-MEL-5 melanoma = test system: SK-MEL-5 melanoma
UACC-62 melanoma = test system: UACC-62 melanoma
LOX IMVI melanoma = test system: LOX IMVI melanoma
SK-MEL-28 melanoma = test system: SK-MEL-28 melanoma
EKVX NSCLC = test system: EKVX NSCLC
SN12C renal = test system: SN12C renal
UO-31 renal = test system: UO-31 renal
TK-10 renal = test system: TK-10 renal
ACHN renal = test system: ACHN renal
CAKI-1 renal = test system: CAKI-1 renal
A498 renal = test system: A498 renal
CCRF-CEM leukemia = test system: CCRF-CEM leukemia
MOLT-4 leukemia = test system: MOLT-4 leukemia

SMILES	growth (HCT-15 colon)	growth (HT29 colon)	growth (SNB-75 CNS)	growth (SNB-19 CNS)	growth (U251 CNS)	growth (PC-3 prostate)	growth (SK-MEL-5 melanoma)	growth (UACC-62 melanoma)	growth (LOX IMVI melanoma)	growth (SK-MEL-28 melanoma)	growth (EKVX NSCLC)	growth (SN12C renal)	growth (UO-31 renal)	growth (TK-10 renal)	growth (ACHN renal)	growth (CAKI-1 renal)	growth (A498 renal)	growth (CCRF-CEM leukemia)	growth (MOLT-4 leukemia)
Cc1cc(C2(c3ccc(O)c(C)c3)OS(=O)(=O)c3ccccc32)ccc1O	117%	115%	91.6%	105%	107%	90.8%	103%	107%	104%	113%	111%	101%	64.7%	111%	108%	97.6%	94.2%	101%	91.1%
CNS(=O)(=O)Nc1nccc(Cc2c(C)c3ccc(Oc4ncccn4)cc3oc2=O)c1F	63.7%	10.4%	78.1%	63.7%	54.8%	101%	23.1%	4.49% (active)	25.6%	8.61% (active)	55%	73.1%	53.8%	34.1%	56.8%	44.7%	-17.2% (active)	84.4%	76.2%
Cc1cc(Oc2ccccc2)ccc1Nc1ncnc2ccc(-c3cnc(Cl)c(NS(C)(=O)=O)c3)cc12	21.6%	15.8%	0.0921% (active)	32.4%	29.4%	25.3%	-25.3% (active)	10.5%	-3.68% (active)	7.7% (active)	21.3%	35.6%	3.47% (active)	4.28% (active)	30.4%	2.11% (active)	-30.8% (active)	21.2%	-0.671% (active)
CNC(=O)c1ccccc1Nc1nc(Nc2ccc3c(c2OC)CCC[C@H](N2CCN(CCO)CC2)C3)ncc1Cl	0.498% (active)	-44.3% (active)	-5.43% (active)	18.8%	-19.4% (active)	22.9%	-92.4% (active)	-45% (active)	-89.6% (active)	-77.1% (active)	11.8%	7.63% (active)	6.91% (active)	26.2%	5.75% (active)	-26.6% (active)	-64.3% (active)	7.29% (active)	-23.5% (active)
CNC(=O)c1cc(Oc2ccc(NC(=O)Nc3cc(C(C)(C)C)nn3-c3ccc4ncccc4c3)c(F)c2)ccn1	-12.9% (active)	-45.3% (active)	-94% (active)	1.45% (active)	-21.7% (active)	-23.6% (active)	-83.5% (active)	-52% (active)	-72.9% (active)	-45.5% (active)	-16.9% (active)	-10.3% (active)	-21.4% (active)	-35.5% (active)	-20.6% (active)	-24.9% (active)	-71.3% (active)	8.17% (active)	-1.34% (active)
NC1(C(=O)N[C@@H](CCO)c2ccc(Cl)cc2)CCN(c2ncnc3[nH]ccc23)CC1	58.1%	23.5%	-46.8% (active)	43.5%	34.6%	49.8%	70.5%	-15.6% (active)	40.3%	24.7%	61.9%	55.6%	17.5%	13.7%	53.4%	34.4%	-46.2% (active)	41.6%	11.4%
CNC(=O)c1cnc(C)nc1-c1cc(C(C)(C)C)c(O)c(C(C)(C)C)c1	103%	106%	67.6%	87.2%	97.1%	89.3%	92.1%	90.7%	110%	107%	92.6%	100%	94.6%	101%	101%	96.8%	112%	106%	95.7%
CCOc1cccc(/C=N/NC(=O)c2ccccc2Nc2ccnc(C(F)(F)F)c2)c1O	34.2%	47.9%	14.1%	21.1%	15.2%	54.2%	-67% (active)	3.69% (active)	7.4% (active)	21.1%	10.6%	27.2%	-15.1% (active)	23.5%	5.76% (active)	4.57% (active)	-10.8% (active)	-37.3% (active)	-10.9% (active)
